Laboratory results taken from PubChem BioAssay (Tox21).
Records with an inconclusive call do not appear. A call without a number means that no potency is given here. Activity calls are given as the source filed them. Unless noted, calls follow the shape of the full dose curve. Numbered stars: 1 amine (or outer) side, 2 acyl side, 3 side chain; on linkers, the order of the positions; unused ones are H or OH. Bridge positions count the residues as written; N and C are the ends. Square brackets hold non-standard residues; d marks the D form. Peptide text beside a SMILES is read from it. I, II: the chains in the order shown. Actinocin(9to1) = Cc1c2oc3c(C)ccc(C(=O)[*:1])c3nc-2c(C(=O)[*:2])c(N)c1=O; NMeV = CN[C@H](C(=O)O)C(C)C; Sar = CNCC(=O)O

Experiments:
[1] = Nuclear factor erythroid 2-related factor 2/antioxidant responsive element (Nrf2/ARE) small molecule agonists: qHTS cell viability counter screen in human keratinocytes (AID 1919968; active = well fitted curve in the direction sought with a large enough effect in the repeat runs; an effect the other way counts as inactive or inconclusive; also: nearly all actives have a fitted effect of over 55% in size; also: potency is read from the fitted curve at half-maximal effect)
Summary of the method: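 Seed 1,500 KeratinoSens cells per well, then incubate 5 h at 37 C/5% CO2. Add compounds in DMSO and incubate 23 h. Add CellTiter-Fluor, wait 1 h and read fluorescence.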

[2] = biological target: Gonadotropin-releasing hormone receptor (Homo sapiens) (UniProt P30968); assay: Human gonadotropin-releasing hormone receptor (GnRHR) small molecule agonists, calcium flux assay in GnRHR-HEK293 cells (AID 1920063); also: nearly all actives have a fitted effect of over 35% in size
Sequence of Gonadotropin-releasing hormone receptor (Homo sapiens) (P30968 whole entry, looked up): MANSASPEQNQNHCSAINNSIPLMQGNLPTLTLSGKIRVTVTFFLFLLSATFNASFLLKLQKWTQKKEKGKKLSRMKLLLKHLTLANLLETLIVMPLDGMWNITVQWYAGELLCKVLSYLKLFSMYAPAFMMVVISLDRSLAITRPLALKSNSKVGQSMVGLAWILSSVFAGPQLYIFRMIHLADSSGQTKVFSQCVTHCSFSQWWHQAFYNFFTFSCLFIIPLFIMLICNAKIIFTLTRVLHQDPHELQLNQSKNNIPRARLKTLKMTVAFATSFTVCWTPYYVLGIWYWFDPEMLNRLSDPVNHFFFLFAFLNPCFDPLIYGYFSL
Summary of the method: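 Cells: HEK293 stably expressing human GnRHR. Steps: overnight (18 h) culture, 1 h calcium dye loading at 37 C, compound addition, kinetic fluorescence read at 480/540 nm. Each compound tested at 15 concentrations in triplicate.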

[3] = biological target: KiSS-1 receptor (Homo sapiens) (UniProt Q969F8); assay: Human kisspeptin (KISS1R) small molecule agonists, calcium flux assay in KISS1R-HEK293 cells (AID 1920064; active = well fitted curve in the direction sought with a large enough effect in the repeat runs; an effect the other way counts as inactive or inconclusive)
Sequence of KiSS-1 receptor (Homo sapiens) (Q969F8 whole entry, looked up): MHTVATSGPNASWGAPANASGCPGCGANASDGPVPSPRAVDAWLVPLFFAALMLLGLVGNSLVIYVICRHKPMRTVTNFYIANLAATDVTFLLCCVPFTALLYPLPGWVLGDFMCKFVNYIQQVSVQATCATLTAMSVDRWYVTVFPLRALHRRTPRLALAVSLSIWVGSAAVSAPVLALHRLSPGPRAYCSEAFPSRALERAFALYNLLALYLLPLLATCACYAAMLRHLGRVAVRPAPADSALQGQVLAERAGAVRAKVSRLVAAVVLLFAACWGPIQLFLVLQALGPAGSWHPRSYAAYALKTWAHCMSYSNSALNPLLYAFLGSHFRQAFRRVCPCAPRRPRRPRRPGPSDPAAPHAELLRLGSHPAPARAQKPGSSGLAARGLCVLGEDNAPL
Summary of the method: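 Cells plated and incubated 18 h; dye added, 1 h at 37 C; compounds in DMSO pinned in; signal read at 480/540 nm every second for 3 min. Each compound tested at 15 concentrations in triplicate.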

[4] = G protein-coupled receptor (GPCR) small molecule agonists, calcium flux assay: HEK293 wild type cell line counter screen (AID 1920065)
Summary of the method: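 Counter-screen of the Tox21 10K library for non-specific calcium release: dye-loaded cells received compounds in DMSO and were monitored by kinetic fluorescence (480/540 nm, 3 min). Fifteen concentrations, run in triplicate.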

[5] = p53 small molecule agonists, cell-based qHTS assay with human liver microsomes (AID 1963577);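 also: p53 response element beta-lactamase reporter cells with liver microsomes plus NADPH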
Summary of the method: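 HLM-supplemented p53RE-bla reporter assay: 16 h compound exposure at 37 C, microsomes and NADPH each 0.5 mg/mL final, read by fluorescence intensity.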

[6] = p53 small molecule agonists, cell-based qHTS assay with human liver microsomes: qHTS cell viability counter screen (AID 1963579); also: nearly all actives have a fitted effect of over 45% in size
Summary of the method: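 Viability of p53RE-bla cells is measured as CellTiter-Glo luminescence following a 16 h, 37 C incubation with compound, liver microsomes from human donors and NADPH.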

[7] = p53 small molecule agonists, cell-based qHTS assay with rat liver microsomes: qHTS cell viability counter screen (AID 1963580); also: nearly all actives have a fitted effect of over 45% in size
Summary of the method: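 Intracellular ATP, by CellTiter-Glo luminescence, defines viability. HCT-116 p53RE-bla cells, 4,000 per well, were compound-treated in the presence of rat liver microsomes and NADPH for 16 h at 37 C.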

[8] = p53 small molecule agonists, cell-based qHTS assay: qHTS cell viability counter screen (AID 1963581); also: nearly all actives have a fitted effect of over 45% in size
Summary of the method: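 Cells: HCT-116 with p53 response element-driven beta-lactamase. Treatment: 16 h, 37 C, compounds in DMSO. Read: CellTiter-Glo luminescence after 30 min RT.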

[9] = p53 small molecule agonists, cell-based qHTS assay (AID 1963582; active = well fitted activation curve with a large enough effect in the signal ratio in the repeat runs, not every such curve was filed as active; the % refers to the signal ratio)
Summary of the method: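 Quantitative HTS in p53RE-bla cells: after a 5 h settling period, compounds delivered in DMSO were left on cells for 16 h at 37 C, and reporter induction was measured as fluorescence following 2 h substrate loading.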

[10] = biological target: 5-hydroxytryptamine receptor 2A (Homo sapiens) (UniProt P28223); assay: 5-hydroxytryptamine receptor 2A (HTR2A) small molecule antagonists, cell-based qHTS assay (AID 1963586); also: nearly all actives have a fitted effect of over 45% in size
Sequence of 5-hydroxytryptamine receptor 2A (Homo sapiens) (P28223 whole entry, looked up): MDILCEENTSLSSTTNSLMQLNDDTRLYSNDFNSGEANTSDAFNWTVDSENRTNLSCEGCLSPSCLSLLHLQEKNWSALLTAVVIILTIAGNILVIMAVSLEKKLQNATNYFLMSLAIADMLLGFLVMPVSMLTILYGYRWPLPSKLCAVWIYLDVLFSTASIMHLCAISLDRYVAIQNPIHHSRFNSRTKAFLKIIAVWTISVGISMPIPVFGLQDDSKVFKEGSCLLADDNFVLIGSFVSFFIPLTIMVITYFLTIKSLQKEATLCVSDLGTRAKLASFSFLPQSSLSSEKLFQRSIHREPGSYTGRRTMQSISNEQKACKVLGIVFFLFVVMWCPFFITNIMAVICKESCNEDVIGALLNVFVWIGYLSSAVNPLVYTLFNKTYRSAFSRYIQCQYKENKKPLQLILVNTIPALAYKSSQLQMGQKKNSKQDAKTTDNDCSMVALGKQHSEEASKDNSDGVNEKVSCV
Summary of the method: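 Antagonist-mode intracellular calcium assay: DOI (4 nM) added after 5 min compound pre-incubation at room temperature to dye-loaded HTR2A-CHO cells. Fluorescence followed for 3 min, sampled every second.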

[11] = biological target: 5-hydroxytryptamine receptor 2A (Homo sapiens) (UniProt P28223); assay: 5-hydroxytryptamine receptor 2A (HTR2A) small molecule agonists, cell-based qHTS assay (AID 1963587); also: nearly all actives have a fitted effect of over 30% in size
Summary of the method: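 Kinetic calcium-flux fluorescence (2 min, 1 sec intervals) after compound addition in agonist mode. HTR2A-CHO cells were cultured 18 h, then dye-loaded 1 h at 37 C.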

[12] = biological target: Muscarinic acetylcholine receptor M1 (Homo sapiens) (UniProt P11229); assay: Cholinergic receptor muscarinic 1 (CHRM1) small molecule agonists, cell-based qHTS assay (AID 1963589); also: nearly all actives have a fitted effect of over 35% in size
Sequence of Muscarinic acetylcholine receptor M1 (Homo sapiens) (P11229 whole entry, looked up): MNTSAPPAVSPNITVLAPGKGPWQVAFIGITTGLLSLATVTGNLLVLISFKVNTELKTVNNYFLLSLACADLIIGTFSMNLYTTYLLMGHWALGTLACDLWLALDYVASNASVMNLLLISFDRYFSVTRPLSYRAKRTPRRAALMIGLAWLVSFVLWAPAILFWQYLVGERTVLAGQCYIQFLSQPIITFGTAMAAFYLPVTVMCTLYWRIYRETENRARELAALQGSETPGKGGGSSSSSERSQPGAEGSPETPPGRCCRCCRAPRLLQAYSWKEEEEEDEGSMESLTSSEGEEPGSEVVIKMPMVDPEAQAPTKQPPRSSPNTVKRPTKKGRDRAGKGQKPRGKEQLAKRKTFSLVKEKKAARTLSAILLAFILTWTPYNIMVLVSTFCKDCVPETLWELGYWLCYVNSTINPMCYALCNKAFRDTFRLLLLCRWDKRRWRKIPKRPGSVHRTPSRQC
Summary of the method: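 Agonist-mode qHTS in CHO cells stably carrying human muscarinic M1. Intracellular calcium is tracked by fluorescence every second after compound transfer; each compound runs at 15 concentrations in three independent runs.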

[13] = cAMP Responsive Elements (CRE) small molecule agonists, cell-based qHTS assay (AID 1963590)
Summary of the method: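 Agonist mode qHTS in CRE-bla HEK 293T cells: compounds dosed from DMSO for 3 h at 37 C/5% CO2, followed by LiveBLAzer B/G FRET substrate for 2 h at room temperature.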

[14] = cAMP Responsive Elements (CRE) small molecule antagonists, cell-based qHTS assay (AID 1963591; active = well fitted inhibition curve with a large enough effect in the signal ratio in the repeat runs, not every such curve was filed as active; the % refers to the signal ratio)
Summary of the method: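 Antagonist mode: test compounds are co-incubated with the adenylyl cyclase activator NKH477 (0.25 uM final) on CRE-bla HEK293T cells for 3 h at 37 °C, followed by LiveBLAzer substrate loading.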

[15] = biological target: Beta-2 adrenergic receptor (Homo sapiens) (UniProt P07550); assay: Adrenergic beta2 receptor (ADRB2) small molecule antagonists, cell-based qHTS assay (AID 1963592); also: series mostly up to about 92 µM; nearly all actives have a fitted effect of over 50% in size
Sequence of Beta-2 adrenergic receptor (Homo sapiens) (P07550 whole entry, looked up): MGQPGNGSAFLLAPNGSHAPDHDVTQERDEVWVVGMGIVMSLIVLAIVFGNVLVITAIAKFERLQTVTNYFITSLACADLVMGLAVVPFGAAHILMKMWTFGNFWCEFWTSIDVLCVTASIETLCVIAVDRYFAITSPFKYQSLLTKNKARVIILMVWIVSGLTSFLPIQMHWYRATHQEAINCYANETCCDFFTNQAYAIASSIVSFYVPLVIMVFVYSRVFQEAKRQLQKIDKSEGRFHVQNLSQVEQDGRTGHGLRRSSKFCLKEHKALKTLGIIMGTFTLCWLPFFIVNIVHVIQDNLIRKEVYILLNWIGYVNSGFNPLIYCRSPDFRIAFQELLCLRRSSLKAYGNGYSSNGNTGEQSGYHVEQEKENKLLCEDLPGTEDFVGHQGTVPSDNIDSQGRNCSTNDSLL
Summary of the method: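 Cells (CHO, stable ADRB2 overexpression) incubated 18-20hr at 37C; compounds added from DMSO; agonist mix (1nM isoproterenol, 100uM IBMX, 25uM Ro-20-1724) added; 0.5hr RT; d2-cAMP and anti-cAMP-cryptate added; 1hr RT; 665/615 nm read.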

[16] = biological target: D(2) dopamine receptor (Homo sapiens) (UniProt P14416); assay: Dopamine D2 receptor (DRD2) small molecule agonists, cell-based qHTS assay (AID 1963594); also: nearly all actives have a fitted effect of over 35% in size
Sequence of D(2) dopamine receptor (Homo sapiens) (P14416 whole entry, looked up): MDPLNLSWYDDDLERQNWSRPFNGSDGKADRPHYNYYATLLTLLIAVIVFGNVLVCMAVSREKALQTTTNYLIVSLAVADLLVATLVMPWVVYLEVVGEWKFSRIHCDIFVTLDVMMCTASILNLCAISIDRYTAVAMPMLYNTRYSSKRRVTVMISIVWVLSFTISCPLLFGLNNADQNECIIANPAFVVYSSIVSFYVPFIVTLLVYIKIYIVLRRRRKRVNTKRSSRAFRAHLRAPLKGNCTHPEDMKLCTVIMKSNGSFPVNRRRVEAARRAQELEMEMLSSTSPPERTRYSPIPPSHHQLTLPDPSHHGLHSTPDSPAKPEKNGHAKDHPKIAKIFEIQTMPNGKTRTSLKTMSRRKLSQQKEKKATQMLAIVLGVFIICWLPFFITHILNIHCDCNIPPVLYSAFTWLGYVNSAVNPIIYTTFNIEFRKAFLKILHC
Summary of the method: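 cAMP accumulation in DRD2-HEK293 cells measured by HTRF after 1 h detection; compounds added 10 min before NKH477 (200nM […]) forskolin-analogue stimulation, 30 min at room temperature, with Ro20-1724 present at 0.1 mM final.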

[17] = biological target: D(2) dopamine receptor (Homo sapiens) (UniProt P14416); assay: Dopamine D2 receptor (DRD2) small molecule antagonists, cell-based qHTS assay (AID 1963595; active = well fitted inhibition curve with a large enough effect in the signal ratio in the repeat runs, with a control signal flat; the % refers to the signal ratio)
Summary of the method: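 In this cell-based antagonist screen, compounds act for 10 min at room temperature before a 30 min challenge with 12 nM quinpirole and 200 nM NKH477. cAMP is quantified by HTRF competition in DRD2-HEK293 cells containing 0.1 mM Ro20-1724.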

[18] = biological target: Muscarinic acetylcholine receptor M1 (Homo sapiens) (UniProt P11229); assay: Cholinergic receptor muscarinic 1 (CHRM1) small molecule antagonists, cell-based qHTS assay (AID 1963588); also: nearly all actives have a fitted effect of over 40% in size
Summary of the method: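 CHRM1-CHO calcium-flux assay, antagonist mode. Cells were seeded 18 h, dye-loaded 1 h at 37 C and given compound for 5 min at RT, then acetylcholine was added at 50nM. FDSS fluorescence was read 3 min; 15 concentrations, three runs.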

[19] = p53 small molecule agonists, cell-based qHTS assay with rat liver microsomes (AID 1963578)
Summary of the method: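 Quantitative HTS of the Tox21 10K library: p53RE-bla cells, rat liver microsomes plus NADPH at 0.5 mg/mL final each, 16 h at 37 C, beta-lactamase fluorescence detection.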

[20] = biological target: Beta-2 adrenergic receptor (Homo sapiens) (UniProt P07550); assay: Adrenergic beta2 receptor (ADRB2) small molecule agonists, cell-based qHTS assay (AID 1963593);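 also: CHO cells stably overexpressing human ADRB2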
Summary of the method: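 CHO cells stably over-expressing ADRB2 were plated overnight at 37C, then dosed with compounds plus a stimulation mix containing 100uM IBMX and 25uM Ro-20-1724 for 0.5hr at room temperature. cAMP was measured by HTRF competition, 1hr.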

SMILES	Potency [1]	Potency [2]	Potency [3]	Potency [4]	Potency [5]	Potency [6]	Potency [7]	Potency [8]	Potency [9]	Potency [10]	Potency [11]	Potency [12]	Potency [13]	Potency [14]	Potency [15]	Potency [16]	Potency [17]	Potency [18]	Potency [19]	Potency [20]
CC(C)C(=O)c1ccccc1	inactive	inactive	inactive	inactive	inactive	inactive	inactive	inactive	inactive	inactive	inactive	inactive	inactive	inactive	inactive	inactive	inactive	–	–	–
COC(OC)OC	inactive	inactive	inactive	inactive	inactive	inactive	inactive	inactive	inactive	inactive	inactive	inactive	inactive	–	inactive	inactive	–	inactive	–	–
O=S(=O)(O)c1ccc(N=Nc2c(O)ccc3cc(S(=O)(=O)O)ccc23)cc1	30.8 µM (active)	inactive	inactive	inactive	–	inactive	inactive	inactive	–	inactive	inactive	inactive	inactive	inactive	–	–	–	inactive	–	–
CN1CCOCC1	inactive	inactive	inactive	inactive	inactive	–	inactive	inactive	inactive	inactive	inactive	inactive	inactive	inactive	inactive	inactive	inactive	inactive	inactive	inactive
O=C1CCCCC1	inactive	inactive	inactive	inactive	–	inactive	inactive	inactive	–	inactive	inactive	inactive	inactive	inactive	inactive	inactive	inactive	inactive	–	inactive
Cc1c2oc3c(C)ccc(C(=O)N[C@@H]4C(=O)N[C@H](C(C)C)C(=O)N5CCC[C@H]5C(=O)N(C)CC(=O)N(C)[C@@H](C(C)C)C(=O)O[C@@H]4C)c3nc-2c(C(=O)N[C@@H]2C(=O)N[C@H](C(C)C)C(=O)N3CCC[C@H]3C(=O)N(C)CC(=O)N(C)[C@@H](C(C)C)C(=O)O[C@@H]2C)c(N)c1=O (I: T[dV]P[Sar][NMeV] / II: T[dV]P[Sar][NMeV]; ester I:1-I:C, II:1-II:C; linker I:N-II:N via Actinocin(9to1))	0.0421 µM (active)	inactive	inactive	inactive	inactive	–	inactive	–	–	–	–	–	–	–	inactive	inactive	inactive	–	inactive	inactive
CCCC(=O)OCc1ccccc1	inactive	inactive	inactive	inactive	inactive	inactive	inactive	inactive	inactive	inactive	inactive	inactive	inactive	inactive	inactive	–	inactive	–	–	inactive
C[C@@H]1CCC[C@H](C)N1CCCC(O)(c1ccccc1)c1ccccn1 (some centres not stated)	inactive	inactive	inactive	inactive	–	inactive	inactive	inactive	inactive	inactive	inactive	inactive	–	inactive	–	inactive	inactive	inactive	inactive	inactive
